The list is not random: actives were taken first. Their share in the collection is about 5.7%.
hgDAF-12 ag – hgDAF-12 agonism, primary luciferase screen; HEK293 GAL4-hgDAF12 UAS-luciferase reporter, agonist luminescence; normalized to butyrate control; activation, % at 6.8 µM; hit rate 1.8% among 370,000;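 active = activation above a cutoff set at the mean of all screened compounds plus 3 SD, cut at about 10% in these data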
hcDAF12 agonist – activators of H. contortus DAF-12 nuclear receptor; HEK293 hcDAF-12 lit1-tk-luc reporter, luminescence; 0% DMSO, 100% Δ7-dafachronic acid; activation, % at 6.8 µM; hit rate 1.4% among 370,000; AID 652067;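 active = activation above the mean of all tested compounds plus 3 SD, cut at about 5.5% in these data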
AHR activator – activates the human aryl hydrocarbon receptor. P35869. AHR-responsive luciferase reporter cells, luminescence. activation, % at 5 µM. hit rate 2.5% among 320,000. AID 2796; in the data active = activation above about 47%
DAX1 inh-1 – NR0B1 (DAX1) inhibition | P51843 | HEK293 Gal4-DAX1 luciferase reporter, luminescence | inhibition, % at 6.75 µM | hit rate 0.99% among 340,000;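 active = inhibition above the mean over all tested compounds plus 3 SD, cut at about 4.2% in these data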;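 also: inhibition shows as a rise in luminescence from relieved DAX1 repression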
Target sequence (P51843 207-470 limits assumed): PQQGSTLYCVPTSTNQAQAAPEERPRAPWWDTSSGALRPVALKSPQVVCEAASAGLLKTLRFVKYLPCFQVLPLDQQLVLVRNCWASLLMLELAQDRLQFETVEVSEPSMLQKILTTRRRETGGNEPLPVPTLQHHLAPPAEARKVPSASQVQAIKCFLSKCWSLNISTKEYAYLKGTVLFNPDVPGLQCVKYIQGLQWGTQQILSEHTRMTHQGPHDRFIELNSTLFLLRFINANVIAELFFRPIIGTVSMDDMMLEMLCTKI
DAX1 inh-2 – DAX1 (NR0B1) inhibition, primary screen | hit rate 1.1% among 370,000 | inhibition, % at 6.8 µM | HEK293T StAR-luciferase reporter, SF-1/DAX-1 repression relief | AID 652010;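 active = inhibition above the mean over all tested compounds plus 3 SD, cut at about 3.6% in these data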;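 also: higher inhibition means more luminescence from relief of DAX-1 repression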
ssDAF12 agonist – S. stercoralis DAF-12 activation, primary screen | HEK293 ssDAF-12/GRIP1 lit1-tk-luc reporter, luminescence; % of 3 µM dafachronic acid response | hit rate 1% among 370,000 | activation, % at 6.8 µM;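 active = activation above the mean over all tested compounds plus 3 SD, cut at about 0.9% in these data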
Of the large screens only hits and unclear results are named; the others gave an inactive call.

Cc1ccc(NS(=O)(=O)c2c(C(=O)N3CCCCCC3)c(C)n(C)c2C)c(Cl)c1	none
CN1CCN(C(=O)CCc2nc3ccccc3c(=O)[nH]2)CC1	hcDAF12 agonist 6.0
O=C(C1CC1)N1CCN(S(=O)(=O)c2ccc3c(c2)OCCO3)CC1	AHR activator 55
Cc1cc(N2CCN(C(=O)OC(C)(C)C)C[C@H]2C)ccc1N1CCN(Cc2ccccc2)[C@@H](C)C1	none (no result: AHR activator, DAX1 inh-1)
OC(COC1CCCCC1)CN1CCCCC1 (stereo not drawn)	none
O=C1N=C(N2CCOCC2)S/C1=C\c1cccs1	none
O=C1Nc2ccc(Br)cc2/C1=C/C1CC=CCC1 (stereo not drawn)	ssDAF12 agonist 1.0
Cn1c(/C(C#N)=C(\O)c2cccc(F)c2)nc2ccccc21	AHR activator 63.3, ssDAF12 agonist 1.4
CCOC(=O)C1=CCN(S(=O)(=O)c2ccc(Br)cc2)C1c1ccc(F)cc1 (stereo not drawn)	none (no result: AHR activator, DAX1 inh-1)
Cc1cc(C)nc(NC(=O)c2cnc3sccn3c2=O)n1	AHR activator 70
CCn1c(SCC#N)nc2ccccc2c1=O	DAX1 inh-1 5.2
CC(=O)NCCC1CCN(C(=O)c2cc(COc3ccc(C)nc3)on2)CC1	none
Oc1ccccc1-c1n[nH]c(=S)n1Cc1ccccc1	ssDAF12 agonist 1.5
COC(=O)c1c(C)noc1-c1ccc(Cl)cc1	none
CC(C)CCN1CCN(Cc2cc(F)ccc2-n2cccn2)CC1CCO (stereo not drawn)	none
O=C(/C=C/c1ccc(Cl)c([N+](=O)[O-])c1)NCc1cccnc1	AHR activator 60
COc1ccc(CNC(=O)CN(c2cccc([N+](=O)[O-])c2)S(C)(=O)=O)cc1	hgDAF-12 ag 13
CCCNC(=O)C1(C)CCCN(C(=O)c2c(C)noc2C)C1 (stereo not drawn)	none (no result: AHR activator, DAX1 inh-1)
O=C(O)c1cc([N+](=O)[O-])ccc1Nc1ccccc1	DAX1 inh-1 4.3
Cc1ccc(-n2c(SCc3c(Cl)cccc3Cl)nnc2-c2ccco2)cc1	none (no result: AHR activator, DAX1 inh-1)
COc1ccc(C(=O)NCC(=O)N/N=C(C)\C=C\c2ccccc2)cc1OC	none
C[C@@H]1CN(S(=O)(=O)C(C)(C)C)[C@@H](CCO)/C1=C\CCO	none (no result: AHR activator, DAX1 inh-1)
OC(COc1ccc2ccccc2c1)Cn1ccnc1 (stereo not drawn)	none
N[C@@H](Cc1ccccc1)C(=O)N1CCC(C(=O)N[C@@H](CCC(=O)O)C(=O)O)CC1	none
CCOc1ccc(OCC)c(NC(=O)C2CCCN2S(=O)(=O)c2cccc3cccnc23)c1 (stereo not drawn)	AHR activator 47
CCCCCCN1C[C@@H](n2cc(COC(=O)c3ccccc3)nn2)[C@H](O)C[C@@H]1c1ccccc1	none (no result: AHR activator)
Clc1cccc(-c2sc(Nc3ccccc3)n[n+]2-c2ccccc2)c1Cl	none
CSCCCN1CCC(n2nccc2NC(=O)CCCc2ccccc2)CC1	none
O=C(/C=C/c1ccc([N+](=O)[O-])cc1)OCc1cnc(-c2ccccc2)o1	DAX1 inh-1 6.1
COc1cccc(NC(=O)c2csc3c2CCCC3)c1	hgDAF-12 ag 11
CC(C)N1CCC1(C)C(=O)Nc1ccc2cn[nH]c2c1 (stereo not drawn)	none (no result: AHR activator, DAX1 inh-1)
Cc1ccccc1NC(=O)NCCN1C(=O)C2C3C=CC(C3)C2C1=O (stereo not drawn)	DAX1 inh-1 4.7
O=S(=O)(c1ccccc1)N1CCN(CC2CC3C=CC2C3)CC1 (stereo not drawn)	none
CC1=CC(O)(c2ccccn2)P(=O)(c2ccccc2)C=C1C (stereo not drawn)	none (no result: AHR activator, DAX1 inh-1)
Cc1nc(-c2ccc3c(c2)OCCO3)cs1	none
Cc1ccc(S(=O)(=O)Nc2ccncc2)c(C)c1N(C)S(=O)(=O)c1ccc(F)cc1	hcDAF12 agonist 5.7
CCCCNC(=O)c1nc(-c2cnccn2)oc1-c1ccc(Cl)cc1	none (no result: AHR activator, DAX1 inh-1)
Cc1ccc(OC(=O)c2sc(Cl)nc2C)cc1C	DAX1 inh-1 4.3
Cc1cc(NC(=O)Nc2ccc(Cl)c(Cl)c2)n(-c2ccccc2)n1	DAX1 inh-1 4.8
CC(=O)Nc1nc(-c2ccc3c(c2)OCO3)cs1	hgDAF-12 ag 12
Cc1ccc2nc(-c3ccco3)c(Cc3ccsc3)n2c1	none (no result: AHR activator, DAX1 inh-1)
Fc1ccc(NCc2cn3ccccc3n2)cc1	none
O=C(O)C1C2C=CC(C2)C1C(=O)NCc1ccco1 (stereo not drawn)	none
FC(F)(F)c1cccc(-n2cc(-c3ccccc3)[nH]c2=S)c1	AHR activator 61.3
Cc1cccc(Cl)c1OCCCn1ccnc1	AHR activator 58
O=C(NC(=S)Nc1ccc(Cl)cn1)c1cccs1	DAX1 inh-1 5.5, ssDAF12 agonist 1.1
O=C(NNC(=O)c1ccccc1Br)c1ccccc1Cl	DAX1 inh-1 5.5
COc1cc(-c2cc3nc(NC4CCCCC4)ccn3n2)cc(OC)c1OC	none (no result: AHR activator, DAX1 inh-1)
c1ccc(CSc2ccc(-c3ccc4c(c3)OCO4)nn2)cc1	AHR activator 73.6
O=C(CNC(=O)c1ccccc1F)OCc1csc(-c2ccccc2)n1	none
O=C(CN1C(=O)c2ccc([N+](=O)[O-])cc2C1=O)NCCC1=CCCCC1	none
CC1S/C(=N/N=C2CCC(C(C)(C)C)CC2)NC1=O (stereo not drawn)	hgDAF-12 ag 12
Nc1ncnc2c1ncn2[C@@H]1O[C@H](CNCC#Cc2ccccc2)[C@@H](O)[C@H]1O	none (no result: hgDAF-12 ag, hcDAF12 agonist, DAX1 inh-2, ssDAF12 agonist)
CCOc1cc(C(=O)NC2=NCCS2)cc(OCC)c1OCC	AHR activator 55.3
COC(=O)c1c[nH]c2c1-c1cc(C(=O)OCc3ccccc3)n(S(=O)(=O)c3ccc(C)cc3)c1C(=O)C2=O	none (no result: AHR activator)
O=C(Nc1ccc2c(c1)OCO2)c1ccc2nc[nH]c2c1	AHR activator 62
CCC1CCCCN1c1ccc([N+](=O)[O-])cc1/C=N/NC(=O)Cn1c2ccccc2c(=O)c2ccccc21 (stereo not drawn)	DAX1 inh-1 6.0
Cc1sc(NC(=O)Nc2ccccc2)c(C(N)=O)c1C	AHR activator 53
Oc1ccc(C=Nc2ccc3ncccc3c2)c(O)c1	none (no result: hgDAF-12 ag, hcDAF12 agonist, DAX1 inh-1, DAX1 inh-2, ssDAF12 agonist)
COC(=O)/C(=C\Nc1ccccc1N)c1ncc(C(F)(F)F)cc1Cl	hgDAF-12 ag 11.7, hcDAF12 agonist 5.7, AHR activator 69.4, DAX1 inh-2 4.3
Cc1c(NC(=O)COC(=O)c2ccc[nH]c2=O)c(=O)n(-c2ccccc2)n1C	DAX1 inh-1 5.3
CCN(CC(=O)Nc1ccccc1SC)Cc1nc2ccccc2c(=O)[nH]1	DAX1 inh-1 5.0
Cc1ccc(NC(=O)c2ccc(F)cc2F)cc1NS(C)(=O)=O	AHR activator 61 (no result: DAX1 inh-1)
COc1cc(Cl)ccc1OCc1cc(C(=O)NC(C)Cc2cccnc2)no1 (stereo not drawn)	none
COc1ccc(NC(=O)C2C3C=CC(C3)C2C(=O)NCc2ccco2)c(OC)c1 (stereo not drawn)	DAX1 inh-1 5.9
COc1ccc(CC2(CO)CCN(Cc3cnn(-c4ccccc4OC)c3)CC2)cc1	DAX1 inh-1 5.8
N#CCSc1nc2ccccc2c2nc3ccccc3n12	AHR activator 48.1
Cc1cc([N+](=O)[O-])ccc1NC(=O)/C=C/c1cccs1	hgDAF-12 ag 11.5
Cc1ccc(CNc2ncccc2-c2nc3cc(Cl)ccc3o2)cc1	none

Screening results deposited in PubChem by The Scripps Research Institute Molecular Screening Center.
